According to the supplement of paper PMC6555819:

Tested on: RARa homodimer (NR concentration 270 nM)
Assay: PBM binding z-score (relative to random genomic background probes); higher = stronger binding; sequences stand for … in GC…GCGATTGACAGCGTAGAATGAAGG
How it was run: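 Custom Agilent 4×180K protein-binding microarrays carried double-stranded probes, each with a 34-nt variable region. These regions held direct-repeat seeds, single-nucleotide variants, half-site ablations and random human genomic background sequences. Ligand-free nuclear receptor dimers were incubated on the arrays for 1 h, antibodies against each partner (one per run) detected binding, and scanned fluorescence was regression-normalized. Binding z-scores take the random background probes as reference.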

Row | Sequence | PBM binding z-score
1 | AGTATGAGGTTATTAAGATCAGGGAATTGCGGTC | 1.05
2 | TCTTGTAGATCAACAGGAGGTTTAGAAAGATCGA | -0.667
3 | TCGAGTAGGTTAGTCGGGTCATTCAGCCAACATA | -0.535
4 | CCTCGGAGGAAAACAGGAGGTCAGAGCTGCCAGA | 0.262
5 | CCTACTGGGCCATAGGTCATTGATTCCAATGCTC | -0.287
6 | CCTAGTTGGACAGGAGGTCACACACCGGATATGA | 1.71
7 | CATAGTTGGTCAGGAGGTCACACACCGGATATGA | 1.99
8 | CCTTACGGGTCACGAGGTAATAGCACGACGAGCG | 1.16
9 | TGGAGTAGGTTACCAATGGGGCATTCAGCTTTCT | 0.592
10 | GCGACTGGGGCAAAGCAGTTTACCATAAGGTTGG | -0.418
11 | CCTTACGGGTCACTGACAGGTTATAACATTTGGA | 1.52
12 | CTCGAAAGGGCGGTTGAGGTGAGTATACGGATAA | -0.275
13 | CTCGAAAGGTCGCTTGAGGTGAGTATACGGATAA | 0.149
14 | CCTACTGGGCCAAAAAGGTCGTTGATGCCGATAA | 0.0186
15 | CCGACAGGGGCAAGGTTACCATAACGCACAGCCA | 0.048
16 | CCTAGTTGGTCAGGAGGTCACCCACCGGATATGA | 1.53
17 | GCATATAGGTAATACAAGGTGTAAGTCCGATTGT | 0.804
18 | AACTCTAGGTAACAAGTTCAGTGAAAGAGAGGAC | 0.522
19 | CCTGCTAGGCCATGGTCAGCTAATCTACAGTATG | -0.715
20 | AGTCAAAGTTAATCTAGGTAACGTAAGATATGCT | 0.301
21 | CATACAGGGTCAGCTAGGTCAGAGTAGGGACGGC | 1.02
22 | CCTAGCAGGCCAATCTGGGTCAGTCAAGGCTTGA | -0.68
